MITF inhib – inhibitors of MITF, primary screen, MITF inhibitor project, cell-based, luminescence; TRPM1 promoter luciferase, 24 h; inhibition, % (concentration not given with the values); hit rate 0.28% among 37,000; in the data active means inhibition above about 85%; inconclusive means no clear call, values can overlap the other calls; inactive means below about 68%;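 further: human melanocyte line stably carrying TRPM1 promoter luciferase reporter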
PD-1 reverse act – activators reversing PD-1 mediated T-cell inhibition, primary screen, luminescence, primary human CD4 T cells, PD-L1 beads. activation, % (no concentration beside the values). CellTiter-Glo 96 h. 29,000 tested, under 10 active; call rule not given here;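 further: 0% = median vehicle wells and 100% = positive control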
Shh pathway inh – Hedgehog pathway signaling inhibitors, primary screen, luminescence, Shh-LIGHT2 cells, Gli-luciferase; Shh-LIGHT2 Gli-luciferase reporter, 30 h; inhibition, % (concentration not given with the values); hit rate 2.1% among 22,000;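 active means mean inhibition across valid replicates above about 65%, limit read from the data; inconclusive means mean under the limit, yet half or more replicates past it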;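 further: pathway switched on by Shh-conditioned medium diluted 1 in 25 in low serum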
YB-1 expr inh – inhibitors of YB-1 gene expression, primary screen, cell-based, fluorescence | delta delta Cp (YB-1 minus CDIP) (no concentration beside the values) | hit rate 0.37% among 30,000 | U2OS, qRT-PCR YB-1 vs CDIP delta delta Cp, 16 h; stronger effect = higher value; zero = DMSO, each unit about twofold | AID 434959, 2010;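 active means delta delta Cp rounded down to an integer at or above 3, about 3 SD of DMSO wells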;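 further: higher means less YB-1 transcript or more CDIP transcript relative to DMSO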
NOMO-1 viab – NOMO-1 AML cell viability reduction, primary screen, STK33 inhibitor project, CellTiter-Glo luminescence; inhibition, % (test concentration not listed); NOMO-1 AML viability, 72 h; hit rate 7.5% among 37,000; in the data active means inhibition above about 80%; inconclusive means no clear call, values can overlap the other calls
Active calls of the source: *; ? = inconclusive; · = no result given; ! = a repeat was not active. Shown are actives, neighbours in structure and some others; about 7.4% of the full set was active somewhere.

SMILES | MITF inhib | PD-1 reverse act | Shh pathway inh | YB-1 expr inh | NOMO-1 viab
O=C(O)C1C2C=CC(O2)C1C(=O)Nc1ccc(Oc2ccc(Cl)cc2)cc1 (centres undefined) | 20.2 | -6.5 | · | · | 24.6
COc1ccc(CN(C)C[C@@H]2Oc3ccc(NC(=O)Nc4ccccc4)cc3C(=O)N([C@H](C)CO)C[C@H]2C)cc1 | -0.1 | · | -14.2 | 0.307 | -1.0
O=C(Nc1cc(C(F)(F)F)ccc1Br)c1ccccc1F | 2.0 | 1.7 | · | 0.117 | 43.9
CNC(=O)c1c(N)sc2c1CCCCC2 | -10.1 | -1.2 | -22.8 | -0.593 | 126.3*
Cc1noc(C)c1S(=O)(=O)N(C)C[C@@H]1Oc2ccc(N(C)C)cc2CC(=O)N([C@H](C)CO)C[C@@H]1C | -3.6 | · | 3.5 | 6.68e-05 | 23.5
C[C@H]1CN([C@@H](C)CO)C(=O)CCCn2nncc2CO[C@@H]1CN(C)Cc1ccc2c(c1)OCCO2 | · | · | · | -0.237 | ·
O=C(Nc1ccc(Cl)c(C(F)(F)F)c1)C(Cc1ccccc1)N1C(=O)C2CCCCC2C1=O (centres undefined) | -3.4 | · | · | · | -6.5
COc1ccc(S(=O)(=O)Nc2ccc3c(c2)C(=O)N([C@@H](C)CO)C[C@H](C)[C@H](CN(C)Cc2ccc(C(=O)Nc4ccccc4N)cc2)O3)cc1 | 11.2 | -0.5 | · | -0.0764 | 108.8*
COc1ccc(NC(=O)N(C)C[C@@H]2Oc3ccc(NC(=O)Nc4ccc5c(c4)OCO5)cc3CC(=O)N([C@H](C)CO)C[C@@H]2C)cc1 | -0.6 | · | -26.0 | -0.202 | 26.9
C=CCC1OC(=O)CCNC(=O)C(C)N(C)C(=O)C(C(C)C)N(C)C(=O)C(C(C)CC)NC(=O)C2CCCN2C1=O (centres undefined) | -66.3 | 0.6 | 38.3 | -0.428 | 112.0*
C[C@H]1CN([C@@H](C)CO)C(=O)Cc2cc(NC(=O)NC3CCCCC3)ccc2O[C@H]1CN(C)Cc1ccc(-c2ccccc2)cc1 | 25.3 | -8.3 | 36.5 | -0.0062 | 113.8*
COc1ccc(S(=O)(=O)N(C)C[C@@H]2Oc3c(NC(=O)c4nc5ccccc5s4)cccc3C(=O)N([C@H](C)CO)C[C@@H]2C)cc1 | 54.4 | -4.6 | 18.7 | -0.148 | 117.0*
C[C@H]1CN([C@@H](C)CO)C(=O)Cc2cc(NC(=O)Nc3ccc(C(F)(F)F)cc3)ccc2O[C@H]1CN(C)S(=O)(=O)c1cn(C)cn1 | 6.1 | -0.4 | -4.1 | 0.233 | 125.3*
C[C@@H]1CN([C@H](C)CO)C(=O)Cc2cc(NC(=O)Nc3ccc(C(F)(F)F)cc3)ccc2O[C@@H]1CN(C)CC1CCCCC1 | 17.1 | -6.7 | -0.3 | -9.58 | ?
COc1ccc(CN(C)C[C@H]2Oc3ccc(NC(=O)Nc4ccccc4)cc3C(=O)N([C@H](C)CO)C[C@H]2C)cc1 | -3.5 | · | -8.8 | 0.407 | 36.9
COc1ccc(CN(C)C[C@H]2Oc3ccc(NC(=O)Nc4ccccc4)cc3C(=O)N([C@@H](C)CO)C[C@H]2C)cc1 | -3.0 | 0.9 | 8.8 | -0.686 | 25.4
C[C@H](CO)N1C[C@H](C)[C@@H](CN(C)Cc2ccc(C(=O)Nc3ccccc3N)cc2)Oc2c(cccc2N(C)C)C1=O | -11.7 | 0.7 | · | -0.231 | 44.1
Nc1nc2ccc(OC(F)(F)F)cc2s1 | -43.6 | 3.2 | 68.3*! | 0.0141 | 23.5
C[C@@H]1CN([C@H](C)CO)C(=O)c2cc(NS(=O)(=O)c3cn(C)cn3)ccc2O[C@@H]1CN(C)C(=O)Nc1ccc(C(F)(F)F)cc1 | -11.7 | 0.7 | 10.6 | 0.14 | 8.8
CN(C)C(=O)[C@@]1(CCS(=O)(=O)c2ccccc2)N=C(c2ccc(OCCCO)cc2)O[C@H]1c1ccccc1 | · | · | · | 0.0629 | ·
C[C@H]1CN([C@@H](C)CO)C(=O)c2cccc(N(C)C)c2O[C@H]1CN(C)Cc1ccc(C(=O)Nc2ccccc2N)cc1 | 12.2 | -0.9 | · | -0.197 | 126.5*
CC(C)NC(=O)N(C)C[C@H]1Oc2ccc(NC(=O)Nc3ccc(C(F)(F)F)cc3)cc2C(=O)N([C@H](C)CO)C[C@@H]1C | 13.2 | -2.2 | 7.4 | 0.0872 | 10.7
Cc1cc(C)c(S(=O)(=O)N(CC(=O)O)Cc2ccc(Cl)cc2)c(C)c1 | -3.4 | 1.7 | · | · | -2.3
C[C@@H]1CN([C@@H](C)CO)C(=O)Cc2cc(NC(=O)CCCCCC(=O)Nc3ccccc3N)ccc2O[C@@H]1CN(C)CC1CCCCC1 | 4.6 | 0.6 | · | -0.165 | 135.8*
COc1cc(C(=O)OC2OC(CO)C(O)C(O)C2O)cc(OC)c1OC (centres undefined) | · | · | -8.9 | -0.0485 | ·
SMILES | MITF inhib | PD-1 reverse act | Shh pathway inh | YB-1 expr inh | NOMO-1 viab
COc1ccc(NC(=O)N(C)C[C@H]2Oc3ccc(NC(=O)C4CC4)cc3C(=O)N([C@@H](C)CO)C[C@H]2C)cc1 | 0.5 | · | -62.4 | 0.2 | 5.4
C[C@H](CO)N1C[C@H](C)[C@H](CN(C)S(=O)(=O)c2cn(C)cn2)Oc2ccc(NC(=O)NC3CCCCC3)cc2CC1=O | -10.5 | 2.4 | 77.1* | 0.549 | -16.2
CC1CC(=O)C2=C(O1)OC1(C)CCC3(O)C(C)(C)C=CC(=O)C3(C)C1C2 (centres undefined) | 8.0 | -0.1 | 1.0 | 0.749 | 19.0
C[C@H]1CN([C@@H](C)CO)C(=O)Cc2cc(NC(=O)Cc3ccccc3)ccc2O[C@H]1CN(C)Cc1ccc(-c2ccccc2)cc1 | 1.7 | -2.1 | -41.4 | -0.151 | 98.9*
C[C@@H]1CCCCO[C@H](CN(C)Cc2ccc(Cl)c(Cl)c2)[C@@H](C)CN([C@H](C)CO)C(=O)c2cc(N(C)C)ccc2O1 | 24.4 | -4.9 | 26.3 | 0.396 | 86.7*
Cc1ccc(S(=O)(=O)N(Cc2cc3cccc(C)c3[nH]c2=O)c2ccccc2)cc1 | 0.4 | -3.2 | · | · | 116.5*
COc1ccc(NC(=O)N(C)C[C@@H]2Oc3ccc(NC(=O)CCCN(C)C)cc3C(=O)N([C@H](C)CO)C[C@@H]2C)cc1 | -5.2 | -0.1 | -30.0 | -0.217 | -5.8
CCOC(=O)C1=C(C)NC(C)=C(C(=O)OC)C1c1cccc(Cl)c1Cl (centres undefined) | 11.4 | · | 23.0 | 0.0996 | 27.2
Cc1cc2nc(Sc3c([N+](=O)[O-])nc(C)n3Cc3ccccc3)[nH]c2cc1C | 31.9 | -15.4 | · | · | 106.9*
C[C@H]1CN([C@@H](C)CO)C(=O)c2cccc(NC(=O)c3ccc(-c4nccs4)cc3)c2O[C@H]1CN(C)Cc1ccc(Cl)c(Cl)c1 | 33.0 | · | 2.2 | 0.0407 | 102.3*
C[C@H]1CN([C@@H](C)CO)C(=O)Cc2cc(NC(=O)Nc3cccc4ccccc34)ccc2O[C@H]1CN(C)C | 1.4 | -1.2 | -3.4 | 0.259 | -5.9
C[C@@H]1CN([C@H](C)CO)C(=O)c2cccc(NC(=O)c3ccc(-c4nccs4)cc3)c2O[C@H]1CN(C)Cc1ccc(Cl)c(Cl)c1 | 48.2 | -4.1 | 25.9 | -0.342 | 105.9*
Cc1nn(C(C)(C)C)c(OC(=O)c2cccc(Br)c2)c1S(=O)(=O)c1ccccc1 | 52.0 | -2.5 | · | · | 119.2*
CC1(C)CC(=O)C=C(Sc2nc3cc(Cl)ccc3s2)C1 | ? | -44.6 | ? | 0.779 | 119.7*
CCCCCCCCCC(O)CC(O)CC(O)CC1CC=CC(=O)O1 (centres undefined) | -26.4 | -1.9 | -22.8 | -0.0883 | 114.8*

Compound activity: PubChem, Broad Institute
